# Laboratory results taken from PubChem BioAssay (EPA / NIEHS).
# Results filed as inconclusive are left out. Active and inactive are the calls of the source. How the source made its calls, unless noted: active means hit-call score of the fitted dose curve at least 0.9, where 1 is the maximum; inactive means score below 0.9.
# Assays:
# [1] = CCTE_Harrill_HTTr_Viability_MCF7: CCTE's 6-hour Cell Viability Assessment for the High-Throughput Transcriptomics (HTTr) Platform, in MCF-7 cells cultured in DMEM + 10% fetal bovine serum, Harrill Lab (AID 2284010)
# Procedure, shortened: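 Propidium iodide exclusion, imaged by high-content analysis, gauged viability after a six-hour exposure across eight concentrations. Cells were MCF-7 grown in DMEM with 10% fetal bovine serum; fits run in both directions against DMSO.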
# [2] = CCTE_Harrill_HTTr_Apoptosis_MCF7: CCTE's 6-hour Apoptosis Assessment for the High-Throughput Transcriptomics (HTTr) Platform, in MCF-7 cells cultured in DMEM + 10% fetal bovine serum, Harrill Lab (AID 2284011)
# Procedure, shortened: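 Cells are dosed with test chemicals at eight concentrations and imaged 6 hours later for caspase-3/7 activity using a green fluorogenic detection reagent. Activity is fitted in both directions against DMSO controls.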
# [3] = CCTE_Shafer_MEA_acute_burst_number: CCTE's Neural Acute Assay for Single-Electrode Bursts, Shafer Lab (AID 2284013)
# Procedure, shortened: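 Burst totals were derived with adaptive spike detection (8x rms threshold) on filtered signals from rat cortical cultures; change relative to pre-treatment baseline after 40-min compound exposure (0.03-40 uM) was fitted in the negative direction against DMSO.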
# [4] = CCTE_Shafer_MEA_acute_per_burst_spike_number_mean: CCTE's Neural Acute Assay for Average Number of Spikes Per Burst, Shafer Lab (AID 2284015);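 further: hits are decreases in mean spikes per burst versus baseline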
# Procedure, shortened: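 We recorded spontaneous network firing of rat cortical neurons for 40 min before and 40 min during exposure to compound at 0.03-40 uM, at 37 C. Spikes were detected adaptively at 8x rms noise, and the change in average spikes per burst was fitted against DMSO.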
# [5] = CCTE_Shafer_MEA_acute_burst_percentage_mean: CCTE's Neural Acute Assay for Percentage of Spikes in a Burst, Shafer Lab (AID 2284017);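 on AC50: curve fitted for loss of signal so potency reflects decreased burst percentage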
# Procedure, shortened: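 Compounds were tested at 0.03-40 uM on primary rat cortical neuron networks grown over microelectrodes, with at least three wells per compound. Spontaneous firing was recorded for 40 min before and 40 min after dosing, and the change in burst percentage was computed per well.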
# [6] = CCTE_Shafer_MEA_acute_burst_percentage_std: CCTE's Neural Acute Assay for Standard Deviation of Burst Percentage, Shafer Lab (AID 2284018);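 further: fitted in the negative direction so actives lower burst percentage SD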
# Procedure, shortened: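 Primary rat cortical neurons on 16-electrode MEA wells were recorded 40 min at baseline (DIV 13 or 15), then 40 min after compound (0.03-40 uM), at 37 C. Well value is SD across electrodes of spikes-in-bursts/total spikes; endpoint is percent change, DMSO-referenced.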
# [7] = CCTE_Shafer_MEA_acute_per_network_burst_spike_number_mean: CCTE's Neural Acute Assay for Average Number of Spikes in a Network Burst, Shafer Lab (AID 2284019);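 on AC50: curve fitted for loss of signal so actives reduce spikes per network burst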
# Procedure, shortened: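 Acute exposure of rat primary cortical networks (DIV 13/15) on MEAs; adaptive spike detection at 8x rms noise, 37 C. Percent change in spikes per network burst after 40 min with compound (0.03-40 uM), negative direction vs DMSO.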
# [8] = CCTE_Shafer_MEA_acute_per_network_burst_spike_number_std: CCTE's Neural Acute Assay for Standard Deviation of Number of Spikes in a Network Burst, Shafer Lab (AID 2284020);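 further: fitted for decrease in spike-number SD versus DMSO so actives lower it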
# Procedure, shortened: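 Acute MEA exposure, rat cortical neurons, 0.03-40 uM. Per-well % change versus own baseline; DMSO as negative control.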
# [9] = CCTE_Shafer_MEA_acute_per_network_burst_electrodes_number_mean: CCTE's Neural Acute Assay for Mean Number of Electrodes in a Network Burst, Shafer Lab (AID 2284021);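 further: curves fitted for decreases only so hits reduce electrodes per burst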
# Procedure, shortened: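 Cultures of rat cortex neurons were exposed on DIV 13 or 15 to compounds at 0.03-40 uM in at least three wells each. Activity over 40 min before and 40 min after exposure at 37 C gave the percent change in electrodes per network burst.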
# [10] = CCTE_Shafer_MEA_acute_network_burst_percentage: CCTE's Neural Acute Assay for Percentage of Network Bursts, Shafer Lab (AID 2284022);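 further: curves fitted for loss so actives lower network burst percentage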
# Procedure, shortened: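 Cortical neurons from rat were grown over microelectrode arrays and used on day 13 or 15 in vitro. Wells with at least 10 active electrodes received test chemical at 0.03-40 uM. Activity during 40 min of exposure was compared with the preceding 40-min baseline.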
# [11] = CCTE_Shafer_MEA_acute_cross_correlation_HWHM: CCTE's Neural Acute Assay for Cross Correlation at Half Width at Half Maximum, Shafer Lab (AID 2284026);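 further: percent change per well from pre-dose baseline in spike cross-correlogram half width; hits are a decrease in cross-correlogram half width relative to DMSO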
# Procedure, shortened: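 Primary cortex (rat), MEA, DIV 13/15; compound 0.03-40 uM; 40 min pre + 40 min post at 37 C; spike threshold 8x rms; wells need ≥10 active electrodes; endpoint = % change in cross-correlogram HWHM vs baseline, DMSO negative control.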
# [12] = CCTE_Shafer_MEA_acute_synchrony_index: CCTE's Neural Acute Assay for Synchrony, Shafer Lab (AID 2284027);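 further: network synchrony index of spontaneous spiking in primary rat cortical neurons on MEAs; fitted for loss of signal so actives lower synchrony relative to DMSO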
# Procedure, shortened: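 The synchrony index is taken as percent change per well between a 40 min baseline and a 40 min recording with compound (0.03–40 uM), at 37C. Rat cortical cultures on multiwell MEAs at DIV 13 or 15, spike threshold 8× rms noise.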
# [13] = CCTE_Shafer_MEA_dev_firing_rate_mean: CCTE's Neural Network Formation Assay for Mean Firing Rate, Shafer Lab (AID 2284031)
# Procedure, shortened: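 Spike frequency (spikes/recording length, averaged over active electrodes) was recorded on days 5, 7, 9 and 12 and collapsed to AUC; rat cortical cultures received compound continuously over 12 days of network development.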
# [14] = CCTE_Shafer_MEA_dev_per_burst_spike_percent: CCTE's Neural Network Formation Assay for Percent of Spikes in a Burst, Shafer Lab (AID 2284032);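 further: fitted as a decrease in burst spike percentage below DMSO baseline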
# Procedure, shortened: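 Value is trapezoidal AUC over recordings on days 5, 7, 9 and 12 of the well-mean fraction of spikes falling in single-electrode bursts; rat cortical cultures exposed continuously from plating, treatment renewed DIV 5 and 9, fitted downward against DMSO.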
# [15] = CCTE_Deisenroth_AIME_384WELL_CTox_Active: Cytotoxicity Assessment (CTOX) in CCTE's 384-well Estrogen Receptor Transactivation Assay with AIME metabolic competence (metabolism positive), Deisenroth Lab (AID 2284037; active means hit-call score of the fitted dose curve at least 0.9, where 1 is the maximum;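 further: chemicals first conditioned 2 h by alginate-bound induced rat liver S9 before cells; activity means signal loss indicating cell death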)
# Procedure, shortened: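 VM7Luc4E2 breast cells received medium pre-incubated 2 h with chemical over alginate microspheres holding induced male Sprague Dawley rat liver S9; viability read 24 h later by protease-substrate fluorescence. Loss of signal, bidirectional fit, 0.002–200 uM.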
structure (smiles),measurement,setting,value
Cc1nc(-c2ccccn2)ncc1C(=O)Nn1cc(C)c2cc(F)ccc21,outcome,[1],inactive
same,outcome,[2],inactive
CCCCCCCCN(C)C,outcome,[1],inactive
same,outcome,[2],inactive
COc1cc(C(C)C)c2c(c1)S(=O)(=O)N(COc1cc(=O)n3cccc(OCCN4CCCCC4)c3n1)C2=O,outcome,[1],inactive
same,outcome,[2],inactive
same,outcome,[3],inactive
same,outcome,[4],inactive
same,outcome,[5],inactive
same,AC50,[6],7.87 µM (active)
same,outcome,[7],inactive
same,AC50,[8],1.03 µM (active)
same,outcome,[9],inactive
same,outcome,[10],inactive
same,AC50,[11],7.59 µM (active)
same,AC50,[12],7.39 µM (active)
O=C(NO)C1(NS(=O)(=O)c2ccc(Oc3ccc(F)cc3)cc2)CCOCC1,outcome,[1],inactive
same,outcome,[2],inactive
COCc1nnc(-c2ccc[n+]([O-])c2)n1-c1c(Cl)c(Cl)cc2[nH]c(=O)c(=O)[nH]c12,outcome,[1],inactive
same,outcome,[2],inactive
same,outcome,[3],inactive
same,AC50,[4],8.06 µM (active)
same,AC50,[5],17.2 µM (active)
same,outcome,[6],inactive
same,AC50,[7],4.76 µM (active)
same,AC50,[8],10.9 µM (active)
same,outcome,[9],inactive
same,AC50,[10],29.2 µM (active)
same,AC50,[11],8.51 µM (active)
same,AC50,[12],14.7 µM (active)
Cn1c(=O)c2[nH]cnc2n(C)c1=O,outcome,[1],inactive
same,outcome,[2],inactive
same,outcome,[3],inactive
same,outcome,[4],inactive
same,outcome,[5],inactive
same,outcome,[6],inactive
same,outcome,[7],inactive
same,outcome,[8],inactive
same,outcome,[9],inactive
same,outcome,[10],inactive
same,outcome,[11],inactive
same,outcome,[12],inactive
CCCCN1C(=O)[C@@H]([C@H](O)C2CCCCC2)NC(=O)C12CCN(Cc1ccc(Oc3ccc(C(=O)O)cc3)cc1)CC2,outcome,[1],inactive
same,outcome,[2],inactive
OCCNCCO,outcome,[1],inactive
same,outcome,[2],inactive
Cc1ncc([C@@H](CCCCCCc2ccc3c(n2)NCCC3)CC(=O)O)cn1,AC50,[1],0.0626 µM (active)
same,AC50,[2],1.6 µM (active)
same,outcome,[3],inactive
same,outcome,[4],inactive
same,outcome,[5],inactive
same,outcome,[6],inactive
same,outcome,[7],inactive
same,outcome,[8],inactive
same,outcome,[9],inactive
same,outcome,[10],inactive
same,outcome,[11],inactive
same,outcome,[12],inactive
CCCCCCCCCCCCCCO,outcome,[1],inactive
same,outcome,[2],inactive
OC[C@H]1O[C@@H]2O[C@H]3[C@H](O)[C@@H](O)[C@@H](O[C@H]4[C@H](O)[C@@H](O)[C@@H](O[C@H]5[C@H](O)[C@@H](O)[C@@H](O[C@H]6[C@H](O)[C@@H](O)[C@@H](O[C@H]7[C@H](O)[C@@H](O)[C@@H](O[C@H]1[C@H](O)[C@H]2O)O[C@@H]7CO)O[C@@H]6CO)O[C@@H]5CO)O[C@@H]4CO)O[C@@H]3CO,outcome,[1],inactive
same,outcome,[2],inactive
NC(=O)N(O)[C@@H]1COc2cc(OCc3ccccc3)ccc21,outcome,[1],inactive
same,outcome,[2],inactive
C=CN1CCCC1=O,outcome,[1],inactive
same,outcome,[2],inactive
NC(N)=O,outcome,[1],inactive
same,outcome,[2],inactive
O=C(O)c1cccc(C[C@@H]2COc3ccc(OCc4nc5cc(F)ccc5s4)cc3[C@@H]2O)c1,outcome,[1],inactive
same,outcome,[2],inactive
OC(CCl)CCl,outcome,[1],inactive
same,outcome,[2],inactive
same,outcome,[3],inactive
same,outcome,[4],inactive
same,outcome,[5],inactive
same,outcome,[6],inactive
same,outcome,[7],inactive
same,outcome,[8],inactive
same,outcome,[9],inactive
same,outcome,[10],inactive
same,outcome,[11],inactive
same,outcome,[12],inactive
O=S(=O)(O)c1ccc(N=Nc2c(O)ccc3cc(S(=O)(=O)O)ccc23)cc1,outcome,[1],inactive
same,outcome,[2],inactive
same,outcome,[3],inactive
same,outcome,[4],inactive
same,outcome,[5],inactive
same,outcome,[6],inactive
same,outcome,[7],inactive
same,outcome,[8],inactive
same,outcome,[9],inactive
same,outcome,[10],inactive
same,outcome,[11],inactive
same,outcome,[12],inactive
S=P(N1CC1)(N1CC1)N1CC1,outcome,[1],inactive
same,outcome,[2],inactive
O=C(O)CO,outcome,[1],inactive
same,outcome,[2],inactive
Cc1ccc(S(=O)(=O)NC(=O)NN2CCCCCC2)cc1,outcome,[1],inactive
same,outcome,[2],inactive
O=C(O)[C@H](O)[C@@H](O)C(=O)O,outcome,[1],inactive
same,outcome,[2],inactive
CC[C@H](C)C(=O)O[C@H]1C[C@H](O)C=C2C=C[C@H](C)[C@H](CC[C@@H](O)C[C@@H](O)CC(=O)O)[C@H]21,outcome,[1],inactive
same,outcome,[2],inactive
same,outcome,[3],inactive
same,outcome,[4],inactive
same,outcome,[5],inactive
same,outcome,[6],inactive
same,outcome,[7],inactive
same,outcome,[8],inactive
same,outcome,[9],inactive
same,outcome,[10],inactive
same,outcome,[11],inactive
same,outcome,[12],inactive
same,outcome,[13],inactive
same,AC50,[14],1.92 µM (active)
O=C(N[C@H](CO)[C@H](O)c1ccc([N+](=O)[O-])cc1)C(Cl)Cl,outcome,[1],inactive
same,outcome,[2],inactive
O=C(O)c1cccc(C(=O)O)c1,outcome,[1],inactive
same,outcome,[2],inactive
O=C(O)c1ccc2c(c1)nc(C(=O)NC1CCN(C3CC3)CC1)n2Cc1cc(-c2ccc(Cl)s2)on1,outcome,[1],inactive
same,outcome,[2],inactive
CC(C)C(=O)Nc1ccc([N+](=O)[O-])c(C(F)(F)F)c1,outcome,[1],inactive
same,outcome,[2],inactive
same,outcome,[3],inactive
same,AC50,[4],4.66 µM (active)
same,AC50,[5],6.55 µM (active)
same,outcome,[6],inactive
same,outcome,[7],inactive
same,AC50,[8],5.47 µM (active)
same,outcome,[9],inactive
same,AC50,[10],34.4 µM (active)
same,AC50,[11],5.73 µM (active)
same,outcome,[12],inactive
O=c1[nH]cnc2c1ncn2[C@H]1CC[C@@H](CO)O1,outcome,[1],inactive
same,outcome,[2],inactive
CCc1ccc(O)c(C(C)(C)C)c1,outcome,[1],inactive
same,outcome,[2],inactive
same,AC50,[3],1.03 µM (active)
same,AC50,[4],30.3 µM (active)
same,AC50,[5],2.12 µM (active)
same,AC50,[6],20 µM (active)
same,AC50,[7],35.3 µM (active)
same,outcome,[8],inactive
same,AC50,[9],35 µM (active)
same,outcome,[10],inactive
same,outcome,[11],inactive
same,outcome,[12],inactive
same,outcome,[15],inactive
